Experimental findings from PubChem BioAssay (NCI) are described below.

The structures appear in SMILES notation. This is part of a sample that, as a whole, favours compounds with a hit. Of some 79,000 tested, about 15% had one in any assay. Values without a mark were called inactive. Calls of active or inactive are those of the source. No stated cut-off is given here; in the data, active means growth inhibition above about 70%; inactive means the rest.

The first assay is described as follows: NCI Yeast Anticancer Drug Screen. Data for the rad50 strain (AID 155).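 Further: 0% = growth of vehicle-only cultures of the same strain.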 As to conditions: S. cerevisiae rad50 strain growth inhibition; at 50.0 µM; hits give high values. Summed up:
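Relative growth inhibition (compound vs vehicle) was measured in yeast with a defined repair-gene alteration.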
Consider `CC(C)=Cc1ccccc1C1(C)C(c2ccccc2)=C1c1ccccc1`, for which the growth inhibition was -3.35%.
For `CC(=O)CCC(=O)c1ccoc1`, the growth inhibition was 9.05%.
For `O=P(O)(O)c1ccccc1Oc1ccccc1`, the growth inhibition was 7.8%.
Consider `CCN(CC)N=Nc1ccc(S(N)(=O)=O)cc1`, for which the growth inhibition is 8.25%.
With `CCCOc1ccc(C(=O)O)cc1`, the growth inhibition was 10.8%.
For `Cc1ccc(C(=S)NC(=O)Nc2ccccc2)cc1`, the growth inhibition is -7.1%.
`NCCCNCCCCNC(=O)C(O)NC(=O)CCCCCCN=C(N)N` (stereo not given): the growth inhibition was -2.7%.
For `NC(Cc1cccnn1)C(=O)O` (stereo not given), the growth inhibition is -29.2%.
Turning to `OCC1CC=CCC1` (stereo not given), the growth inhibition was 2.35%.
On to `COc1ccc(/C=C2\CCC(CCN(C)C)(C3=CCCC3)C2=O)cc1` (stereo not given), for which the growth inhibition is 2.1%.
Still for that read-out and setting: to `COC1OCCCO1` belongs -12.6%.
In the case of `CSc1ncc(Br)c(Sc2nccn2C)n1`, the growth inhibition is 11.4%.
Take `CCC1CN2CCc3cc(OC)c(OC)cc3C2CC1CC1c2cc(OC)c(OC)cc2CCN1C(=O)C1CCCN1` (stereo not given): the growth inhibition is -1.45%.
On the same count and under the same terms, to `Clc1ccc(C2SCCS2)c(Cl)c1` belongs 56.8%; to `CC(=O)CC(=O)NN(C)C`, -4.8%.
Regarding `CC1CCC2(CC1)NN=c1s/c(=C\c3ccc(O)cc3)c(=O)n1N2` (stereo not given), the growth inhibition is -9.3%.
On to `COC(=O)/C=C/CCCC1CCCCC1`, for which the growth inhibition was -7.8%.
Consider `CCOC(=O)C1=C(C(=O)c2ccccc2)C(c2ccc([N+](=O)[O-])cc2)C(C(=O)c2ccccc2)=C(C(=O)OCC)N1`, for which the growth inhibition is -6.5%.
`CCCCCCCCCCCCCCCCOP(=O)(O)OP(=O)(O)OCC1OC(n2ccc(N)nc2=O)CC1O` (stereo not given): the growth inhibition was -10.2%.
On the same count and under the same terms, the same measure for `CN(C)CCCNc1nnc(NCCCN(C)C)c2[nH]cnc12`: -3.2%; for `Cc1ccc2ccccc2c1CSc1nc(N)nc2c1ncn2CC(C)C`: 37%.
Turning to `c1ccc(CCc2nc3ccccc3[nH]2)cc1`, the growth inhibition is -1.9%.
With `N#CSCc1ccc(CSC#N)c(Br)c1`, the growth inhibition was 20.2%.
Still for that read-out and setting: the same measure for `O=C(O)c1ccccc1Nc1nc2ccccc2o1`: -1.85%; for `OC(CNC1CC2CCC1C2)COc1cccc2ccccc12` (stereo not given): 68.4%; for `[N-]=[N+]=Nc1cc(=O)n(-c2ccccc2)c(=O)n1-c1ccccc1`: 9.5%.
As for `O=[N+]([O-])c1ccc(N=N/C(=N\Nc2ccccc2)c2nc3ccccc3[nH]2)c([N+](=O)[O-])c1`, the growth inhibition was 7.45%.
Take `Cc1cccc2nnc(CCCc3nnc4cccc(C)n34)n12`: the growth inhibition was -0.85%.
For the compound `COc1ccc(-c2cc(N3CCN(c4ccccc4)CC3)c(C#N)c(=O)o2)cc1`, the growth inhibition was 25.1%.
Regarding `C=C1C(=O)OC2CCC(O)C12` (stereo not given), the growth inhibition was 6.95%.
For `CCOC(=O)CCCOc1ccccc1`, the growth inhibition is 24.4%.
On the same count and under the same terms, the same measure for `CCN(CC)CCOc1cccc(Oc2ccccc2)c1`: 74% (active); for `CC12CCC(O)CC1=CCC1C2CCC2(C)C1CCC21SCCS1` (stereo not given): 2.35%; for `NC1=NC(=O)C(CC(=O)Nc2ccc([N+](=O)[O-])cc2[N+](=O)[O-])S1` (stereo not given): -15.2%.
The same measure, in the same setting: the same measure for `CCOC(=O)CNC(=O)C(Cc1cnc[nH]1)NC(=O)OCc1ccccc1` (stereo not given): -1.9%; for `OC(CC1CCCCN1)c1cc2c(Cl)cc(Cl)cc2c2cc(C(F)(F)F)ccc12` (stereo not given): 68%; for `O=C1c2ccccc2C(=O)c2nc3ccc(Cl)cc3cc21`: -12.3%.
Turning to `Cc1cc(Cl)ccc1N1C(=O)C(=O)C(c2nc3ccccc3s2)/C(=N\NC(=O)c2ccccc2O)C1=O` (stereo not given), the growth inhibition is -37.9%.
Take `COc1cc2cc3c4ccc(OC)c(OC)c4cc[n+]3c(C)c2cc1OC` (tested in a mixture with another compound): the growth inhibition is 98.1% (active).
For the compound `Cc1cc2c(=O)[nH]cnc2[nH]1`, the growth inhibition is -5.6%.

A further assay is described as follows: NCI Yeast Anticancer Drug Screen. Data for the mec2-1 strain (AID 157). The conditions noted are these: S. cerevisiae mec2-1 strain, at 50.0 µM, hits give high values. The method in brief: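 Strain: mec2-1 (DNA repair/cell cycle alteration). Compound exposure, then growth measured; inhibition expressed relative to vehicle.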
For the compound `CC(C)=Cc1ccccc1C1(C)C(c2ccccc2)=C1c1ccccc1`, the growth inhibition was 8.6%.
The same measure, in the same setting: to `CC(=O)CCC(=O)c1ccoc1` belongs -4.2%.
With `O=P(O)(O)c1ccccc1Oc1ccccc1`, the growth inhibition is 7.55%.
Same read-out and setting: to `CCN(CC)N=Nc1ccc(S(N)(=O)=O)cc1` belongs 12.6%.
On the same count and under the same terms, to `CCCOc1ccc(C(=O)O)cc1` belongs 7.85%.
Same read-out and setting: to `Cc1ccc(C(=S)NC(=O)Nc2ccccc2)cc1` belongs 9.45%; to `NCCCNCCCCNC(=O)C(O)NC(=O)CCCCCCN=C(N)N` (stereo not given), -11.2%; to `NC(Cc1cccnn1)C(=O)O` (stereo not given), -22.8%.
Turning to `OCC1CC=CCC1` (stereo not given), the growth inhibition is -22.1%.
Take `COc1ccc(/C=C2\CCC(CCN(C)C)(C3=CCCC3)C2=O)cc1` (stereo not given): the growth inhibition was -6.6%.
In the case of `COC1OCCCO1`, the growth inhibition was 11.6%.
For the compound `CSc1ncc(Br)c(Sc2nccn2C)n1`, the growth inhibition was 7.3%.
Same read-out and setting: the same measure for `CCC1CN2CCc3cc(OC)c(OC)cc3C2CC1CC1c2cc(OC)c(OC)cc2CCN1C(=O)C1CCCN1` (stereo not given): -1.45%; for `Clc1ccc(C2SCCS2)c(Cl)c1`: 28.2%.
With `CC(=O)CC(=O)NN(C)C`, the growth inhibition is -32.4%.
In the case of `CC1CCC2(CC1)NN=c1s/c(=C\c3ccc(O)cc3)c(=O)n1N2` (stereo not given), the growth inhibition was -1.7%.
`COC(=O)/C=C/CCCC1CCCCC1`: the growth inhibition was -3.85%.
As for `CCOC(=O)C1=C(C(=O)c2ccccc2)C(c2ccc([N+](=O)[O-])cc2)C(C(=O)c2ccccc2)=C(C(=O)OCC)N1`, the growth inhibition was 1.6%.
Consider `CCCCCCCCCCCCCCCCOP(=O)(O)OP(=O)(O)OCC1OC(n2ccc(N)nc2=O)CC1O` (stereo not given), for which the growth inhibition is -3.9%.
Still for that read-out and setting: to `CN(C)CCCNc1nnc(NCCCN(C)C)c2[nH]cnc12` belongs -4.2%.
Still for that read-out and setting: the same measure for `Cc1ccc2ccccc2c1CSc1nc(N)nc2c1ncn2CC(C)C`: 23.6%; for `c1ccc(CCc2nc3ccccc3[nH]2)cc1`: 11.1%.
In the case of `N#CSCc1ccc(CSC#N)c(Br)c1`, the growth inhibition is 14.9%.
As for `O=C(O)c1ccccc1Nc1nc2ccccc2o1`, the growth inhibition is 2.15%.
For the compound `OC(CNC1CC2CCC1C2)COc1cccc2ccccc12` (stereo not given), the growth inhibition was 42.9%.
In the case of `[N-]=[N+]=Nc1cc(=O)n(-c2ccccc2)c(=O)n1-c1ccccc1`, the growth inhibition is 8.75%.
In the case of `O=[N+]([O-])c1ccc(N=N/C(=N\Nc2ccccc2)c2nc3ccccc3[nH]2)c([N+](=O)[O-])c1`, the growth inhibition is -5.2%.
`Cc1cccc2nnc(CCCc3nnc4cccc(C)n34)n12`: the growth inhibition is 1.85%.
Same read-out and setting: to `COc1ccc(-c2cc(N3CCN(c4ccccc4)CC3)c(C#N)c(=O)o2)cc1` belongs 3.3%.
For the compound `C=C1C(=O)OC2CCC(O)C12` (stereo not given), the growth inhibition is 5.15%.
The same measure, in the same setting: the same measure for `CCOC(=O)CCCOc1ccccc1`: -2.95%.
In the case of `CCN(CC)CCOc1cccc(Oc2ccccc2)c1`, the growth inhibition is 62.7%.
`CC12CCC(O)CC1=CCC1C2CCC2(C)C1CCC21SCCS1` (stereo not given): the growth inhibition was 9.7%.
As for `NC1=NC(=O)C(CC(=O)Nc2ccc([N+](=O)[O-])cc2[N+](=O)[O-])S1` (stereo not given), the growth inhibition is -30.3%.
On the same count and under the same terms, the same measure for `CCOC(=O)CNC(=O)C(Cc1cnc[nH]1)NC(=O)OCc1ccccc1` (stereo not given): -13.6%; for `OC(CC1CCCCN1)c1cc2c(Cl)cc(Cl)cc2c2cc(C(F)(F)F)ccc12` (stereo not given): 50.6%.
Regarding `O=C1c2ccccc2C(=O)c2nc3ccc(Cl)cc3cc21`, the growth inhibition was -18.4%.
`Cc1cc(Cl)ccc1N1C(=O)C(=O)C(c2nc3ccccc3s2)/C(=N\NC(=O)c2ccccc2O)C1=O` (stereo not given): the growth inhibition is 0.45%.
As for `COc1cc2cc3c4ccc(OC)c(OC)c4cc[n+]3c(C)c2cc1OC` (tested in a mixture with another compound), the growth inhibition is 97.7% (active).
Same read-out and setting: to `Cc1cc2c(=O)[nH]cnc2[nH]1` belongs -1.35%.
